Whole data set: some 68,000 sequences, median “fluorescence intensity (a.u.)” near 9,100, cut for the highest 2% near 16,000. Only a selection was taken, and the highest values are over-represented in it overall.

Chain of OsWRKY34 (Q0JBA9 entry or part of it): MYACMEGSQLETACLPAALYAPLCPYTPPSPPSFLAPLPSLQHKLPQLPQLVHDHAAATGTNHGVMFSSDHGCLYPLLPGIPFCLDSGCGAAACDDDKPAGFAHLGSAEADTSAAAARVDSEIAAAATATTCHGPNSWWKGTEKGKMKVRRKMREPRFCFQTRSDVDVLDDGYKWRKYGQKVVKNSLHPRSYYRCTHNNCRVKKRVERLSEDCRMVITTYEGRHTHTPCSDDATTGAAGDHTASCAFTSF

The assay concerns the target OsWRKY34 (Oryza sativa, UniProt Q0JBA9 1-250). The experiment in a line: protein-binding microarray (RPBM); PBS, 2% BSA, 51.3 ng/ul salmon testes DNA, 50 uM zinc acetate, 200 nM TF, 25 C, 1 h; high values mean tight binding. To be noted: protein: recombinant; tags: N-terminal polyhistidine and DsRed monomer fusion (pET32a); label: CyDye5-dUTP incorporated in the synthesized complementary strand; 3' TTTTT single-stranded linker to array surface; dsDNA, one strand shown. An outline of the steps:
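Using Ni–NTA, transcription factors fused N-terminally to polyhistidine and DsRed were purified after expression in E. coli BL21-CodonPlus. These were incubated at 200 nM with a blocked, double-stranded custom Agilent array for 1 h at 25 °C in a buffer containing 50 µM zinc acetate, and the array was washed. The binding signal is per-feature fluorescence intensity (arbitrary units) on an Axon 4000B scanner.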
For “CATCCGACCTCAACTCCTCTGTCCTCTACTACGCATCTCTCGGAGTCACCTAGTGCAG”, the binding signal is 14100 fluorescence intensity (a.u.).
To “ATCTTTTCTCTTCTCGACTTCTCGTATGCCGCGTCCCGTCCGGAGTCACCTAGTGCAG” belongs 11100 fluorescence intensity (a.u.).
To “TTGCAAAATTTAAAATTATGTTGTCATTGTAATATATTTTCGGAGTCACCTAGTGCAG” belongs 8440 fluorescence intensity (a.u.); to “CTCGTCATTGTTCCCATGTTTTTCTATTTCATTTCTAATTCGGAGTCACCTAGTGCAG”, 9350 fluorescence intensity (a.u.).
The value for “CGACAAAATTCAACCGTAATTTCAACGTTTTCCTAACTTTCGGAGTCACCTAGTGCAG” was 8990 fluorescence intensity (a.u.); that for “CAATTGGTTGGGTTTCTTGTGCCTACCTGTGTTTAAGTTCCGGAGTCACCTAGTGCAG” was 9160 fluorescence intensity (a.u.); that for “GCCATGGGGTTGACTCTCTGGGTGTTCTTGGTTTCTTGGCCGGAGTCACCTAGTGCAG” was 10500 fluorescence intensity (a.u.).
For “CTGGTTCGGGAATTTCTGGGTGTATAGGGAAATAATTTATCGGAGTCACCTAGTGCAG”, the binding signal was 8060 fluorescence intensity (a.u.).
The value for “GGAGGAGGTGGAGGCGCTGCTGGTGGTGGAGGCCGTGGTGCGGAGTCACCTAGTGCAG” was 8020 fluorescence intensity (a.u.).
To “TTTGTGGGGCTCTCTCTTTGATGCTTTCTTCTCTTTAGCTCGGAGTCACCTAGTGCAG” belongs 10000 fluorescence intensity (a.u.); to “GGCGCCGGCGCTAGCGCCCACGTCGGGGTTGGGGTTGGGGCGGAGTCACCTAGTGCAG”, 16600 fluorescence intensity (a.u.).
To “GTCTCGCTTTCTCTCTCTAGGGTTTTTCCCCACTTTCGTTCGGAGTCACCTAGTGCAG” belongs 13700 fluorescence intensity (a.u.); to “ACGCGGGGATGGATGATGGTGGTGGCGGCGAGGGGATGATCGGAGTCACCTAGTGCAG”, 9170 fluorescence intensity (a.u.).
With “TATGTGCTAAAAAGTCAACGGTGTCAAACATTTCGAAACGCGGAGTCACCTAGTGCAG”, the binding signal is 14000 fluorescence intensity (a.u.).
To “AACTCTAATTTACTGTTGGTTGGTGCAATATCAGATGGATCGGAGTCACCTAGTGCAG” belongs 8900 fluorescence intensity (a.u.); to “AAATGTGGAATGGTTGGCCTGGGTTGGCTTGGGACGAGCTCGGAGTCACCTAGTGCAG”, 17000 fluorescence intensity (a.u.).
To “GACCATTATGTTAACTTGGATTAGGGGTAGGCTAGAGATTCGGAGTCACCTAGTGCAG” belongs 11000 fluorescence intensity (a.u.); to “ATACTAGGCTGTATCTCTCTCGCTCTCTTGTTGTTCCCTCCGGAGTCACCTAGTGCAG”, 18200 fluorescence intensity (a.u.); to “TGAGCCTTGCTCGTCGGCGGCGAGGTGGGGTGGGGCGGGGCGGAGTCACCTAGTGCAG”, 20800 fluorescence intensity (a.u.).
In the case of “AGTTAATCCTTGTTAAACTTTGGTTTCAAAACAATTTCCCCGGAGTCACCTAGTGCAG”, the binding signal is 65500 fluorescence intensity (a.u.).
To “TATTTGACTTCCGGCTTTTGTTTCCTTGATACTTTACTCTCGGAGTCACCTAGTGCAG” belongs 9780 fluorescence intensity (a.u.).
The value for “CCGAATCCGGCCACCCCGCCGCCTCCACGCGCATCACCGCCGGAGTCACCTAGTGCAG” was 11100 fluorescence intensity (a.u.); that for “CACACCTAGGCCGCCTTTTTCAACCGGGGAGCACACCTTTCGGAGTCACCTAGTGCAG” was 10400 fluorescence intensity (a.u.); that for “TTTTAATCTCATTTTTTTTAACGGTTTTGCTATAATTTTTCGGAGTCACCTAGTGCAG” was 8850 fluorescence intensity (a.u.).
With “TCTTGACCAACGTTTAACCATTCGTTTTATTTAAAATTTTCGGAGTCACCTAGTGCAG”, the binding signal was 9450 fluorescence intensity (a.u.).
Turning to “CCGTTGACTTTTTAACTAATGTTTAACCATTCATTTTATTCGGAGTCACCTAGTGCAG”, the binding signal is 28900 fluorescence intensity (a.u.).
The value for “CTCTGCTCAGTGCTGCTCACTGCCTCACTCACACTGTCACCGGAGTCACCTAGTGCAG” was 11000 fluorescence intensity (a.u.); that for “TTTCGTCAGCTGATCGTATATTGACCTTTTCTGTCTCTGTCGGAGTCACCTAGTGCAG” was 10500 fluorescence intensity (a.u.).
To “TATGTCACGTATAAAATTCTAATGCTAGCTAACTACCATACGGAGTCACCTAGTGCAG” belongs 8340 fluorescence intensity (a.u.); to “CATCCGTTTCAAAATGTTTGACACCGTTGACTTTTTAGCACGGAGTCACCTAGTGCAG”, 26200 fluorescence intensity (a.u.); to “GAGGTAGGGAGAGGTTTCGTTAGGGTTTCGGGCGGGGATGCGGAGTCACCTAGTGCAG”, 19900 fluorescence intensity (a.u.).
As for “AACGCGTGTATTTCTATGCTTTTGATATTGATCTTGCATCCGGAGTCACCTAGTGCAG”, the binding signal is 8230 fluorescence intensity (a.u.).
As to “AATCCCCGCACGCGTCTTTACTTCGCCTTCGTCTTTCCTCCGGAGTCACCTAGTGCAG”, the binding signal is 9340 fluorescence intensity (a.u.).
The value for “AACGGTTGCAGCTCTAATTGAGGGCTTTGTTTAGTTCATGCGGAGTCACCTAGTGCAG” was 8640 fluorescence intensity (a.u.).

Source of the values: article PMC7819943, “Rice protein-binding microarrays: a tool to detect cis-acting elements near promoter regions in rice”.
